PINK1 modulator – A Quantitative High throughput Screen to Identify Chemical Modulators of PINK1 Expression. 0.2% of 410,000 active. PINK1 immunofluorescence, high-content cytometry, 24 h. Potency, µM (highest dose often 76.6 µM), without a hit: top-dose activation (PINK1 increase), most hits filed as activators; active = well fitted activation curve with a large enough effect; inconclusive = small, poorly fitted or top-dose-only effect; cell line not stated here; note: potency is the fitted concentration of half-maximal effect; % of control where 0% means no effect; nearly all actives have a fitted effect of over 65% in size
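Stable cell line, 250 cells/well, 12 h attachment; compounds pinned at 5 concentrations, 24 h; CCCP control. Fixed with nuclear dye, primary antibodies 12 h at 10 degrees C, secondary plus cell stain; laser-scanning cytometer read.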
p53 reactivator – qHTS assay for re-activators of p53 using a Luc reporter; H1299 p53-A138V BP100-luciferase reporter, luminescence, 24 h; Potency, µM (doses to about 92.2 µM), for the others: at the top dose activity change, positive = activation, most hits filed as activators; 0.063% of 320,000 active; AID 504706, 2011; note: potency is the fitted concentration of half-maximal effect; % of control where 0% means no effect; nearly all actives have a fitted effect of over 45% in size
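p53-null H1299 cells stably carrying temperature-sensitive p53-A138V and a BP100-luciferase reporter were pinned with compounds (4-point, 1:5 series) and held 24 hrs at 37 deg C. Luminescence was read 10 min after detection reagent.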
miR-21 reporter – qHTS Assay for Modulators of miRNAs and/orActivators of miR-21 | HeLa miR-21 FLuc reporter, luciferase, 48 h | Potency, µM (highest dose often 38.3 µM), without a hit: top-dose activity change, positive = activation, hits mostly activators | 340,000 tested, under 10 active | AID 2288, 2010;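 note: % of control where 0% means no effect; miR-21 action dims this reporter so a rising signal means less miR-21 action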
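Using DMEM plus 10% FBS, HeLa miR-21-FLuc cells are incubated with test compounds (final up to about 40uM) for 48 hours; firefly luciferase signal is then imaged following reagent-mediated lysis.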
uPA generation – qHTS for Inhibitors of Cell Surface uPA Generation; cell surface uPA generation assay, qHTS; 0.31% of 330,000 active; AID 540303, 2011; Potency, µM (doses to about 38.3 µM), for inactives: top-dose activity change, negative = inhibition, usual class: inhibitors; active = well fitted inhibition curve with a large enough effect; inconclusive = small, poorly fitted or top-dose-only effect; inactive = no such curve, though single readings can be large or run the other way; tested in mouse RAW 264.7 cells; note: potency is the fitted concentration of half-maximal effect; % is set by controls: 0 for no effect and ±100 for the full control effect; nearly all actives have a fitted effect of over 55% in size
IL2 activator – qHTS of IL-2 Activators; 0.065% of 360,000 active; IL-2 activation reporter assay, cell-based qHTS; stimulated with anti-CD3/CD4/CD28 beads; in transgenic mouse T cells; activation, % (series mostly up to about 46 µM); AID 652025, 2013; in the data active = activation above about 50%; inconclusive = mostly about 30% to 49%; note: 0% is about no effect
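First, unstimulated transgenic mouse T cells were exposed to compound for 60 min. Next, anti-CD3/anti-CD4-coated beads with anti-CD28 were added. Finally, after 18 h at 37 degrees C, EGFP and DsRed were imaged.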
Epigenetic derep – Quantitative High-Throughput Screen for Regulators of Epigenetic Control; murine LDR cells, GFP reporter derepression, 30 h; 0.2% of 280,000 active; AID 1865, 2009; Potency, µM (doses to about 53.9 µM), without a hit: at the highest dose GFP activation, actives largely listed as activators; note: potency is the fitted concentration of half-maximal effect; % of control where 0% means no effect; nearly all actives have a fitted effect of over 60% in size
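Derepression of a silenced CMV-GFP reporter in murine LDR cells is scored by enumerating GFP-positive cells with a laser-scanning microplate cytometer after 30 hours of treatment at 37 C.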
Numbers without * were called inactive; u = inconclusive; x = no result shown; ! = not active in a repeat. Most compounds without a hit are left out; they make up all but 0.62% or so of the library. Unless noted, calls come from the whole dose curve; as a rule, active = well fitted curve in the direction sought with a large enough effect; inconclusive = small, poorly fitted or top-dose-only effect, or another doubt; inactive = no such curve, though single readings can be large; an effect the other way counts as inactive or inconclusive.

SMILES	PINK1 modulator	p53 reactivator	miR-21 reporter	uPA generation	IL2 activator	Epigenetic derep
Cc1ccc[n+](CC2OCc3ccccc3CO2)c1	0%	-2%	1%	1%	-1	-1%
COc1ccc(NC(C)=O)cc1NC(C)C(=O)Nc1ccc(S(=O)(=O)N2CCCCC2)cc1 (stereo not drawn)	-2%	-3%	x	3.2µM*	3	x
C=CCN=c1scc(-c2ccccc2)n1/N=C/c1ccccn1	0%	u	13%	0.4µM*!	6	2%
COc1ccc(C(=O)C2CCCN(Cc3cccn3-c3ccccn3)C2)c(OC)c1 (stereo not drawn)	40µM*	-3%	u	-12%	0	0%
COc1ccccc1NS(=O)(=O)c1cc(NC(=S)Nc2cc(C)cc(C)c2)ccc1Cl	45µM*	10%	1%	-1%	-1	-1%
Cc1ccc(S(=O)(=O)N2C[C@@H]3CCCC[C@@H]3[C@@H](C)[C@H]2c2cn(Cc3ccccc3)c3ccccc23)cc1	0%	10%	x	u	-1	x
COc1cc(=O)n2c(c1C(=O)NCc1ccco1)CCN(Cc1ccc3nsnc3c1)CC2	2%	x	x	x	x	x
Fc1ccc(N2CCN(Cc3ccc4c(c3)CN(Cc3cccn3-c3ncccn3)CCO4)CC2)cc1	0%	x	x	x	x	x
CN(C)c1cccc(C(=O)NNC(=O)CN2C(=O)C3CC=CCC3C2=O)c1 (stereo not drawn)	1%	45µM*	x	-4%	0	x
Cc1ccc(C#N)c(SCC(=O)Nc2nccs2)n1	7%	3%	-48%	6.3µM*	1	-1%
Cc1cccnc1-c1cccc2c1OC(CNC(=O)C(=O)c1ccccc1)C2 (stereo not drawn)	1%	x	x	x	x	x
Cc1c(C#N)c(NC(=O)CCl)n(Cc2cccs2)c1C	-1%	-12%	u	5µM*	-1	0%
COC(=O)c1ccc(NC(=O)c2ccccc2OCC(=O)Nc2ccc(Br)cc2)cc1	8%	x	x	x	x	x
COc1cc(Nc2nc3ccccc3nc2NS(=O)(=O)c2ccc([N+](=O)[O-])cc2)cc(OC)c1OC	0%	-7%	8%	3%	-6	x
COCc1c(C(=O)NC2CCCC2)cnn1-c1nccc(-c2cc(C)sc2C)n1	1%	x	x	x	x	x
CC(OC(=O)c1cc(Br)ccc1O)C(=O)Nc1ccc(S(=O)(=O)N2CCCC2)cc1 (stereo not drawn)	16µM*	-2%	x	-8%	0	x
Cc1ccccc1-c1cc(C(=O)Nc2sc(C(=O)OC(C)C)c(C)c2C#N)c2ccccc2n1	13µM*	0%	u	-11%	-2	-2%
CCOc1ccc(Nc2nc3c(C)cccc3cc2C#N)cc1	12%	x	-6%	3%	57*	x
OC(c1cccnc1)c1ccc2c(c1)CN(Cc1cn(-c3ccccc3)nc1-c1ccccc1)CCO2 (stereo not drawn)	0%	x	x	x	x	x
CC(=O)N1CCN(c2ccc(NCc3ccco3)cc2)CC1	-1%	23%	x	4.5µM*	-2	x
CO[C@H]1[C@H](NC(=O)c2ccsc2)c2ccccc2C12CCN(Cc1cc3ccccc3o1)CC2	0%	x	x	x	x	x
COc1ccc(O)c(CN2CCC3(CCC(CNC(=O)c4ccco4)O3)CC2)c1 (stereo not drawn)	0%	x	x	x	x	x
CCN(N=O)c1ccc(/C=C/c2ccnc3ccccc23)cc1	0%	x	x	x	x	x
CCCCOC(=O)c1ccc(NC(=O)COC(=O)CN2C(=O)NC3(CCCC3)C2=O)cc1	3%	x	x	0%	-1	x
COc1cc2nc(Nc3ccc(C)c(Cl)c3)nc(N)c2cc1OC	-4%	-18%	27%	-2%	-1	x
SMILES	PINK1 modulator	p53 reactivator	miR-21 reporter	uPA generation	IL2 activator	Epigenetic derep
CC1(C)CC(=O)C2=C(C1)OC1=C(C(=O)CC(C)(C)C1)C2c1cc([N+](=O)[O-])cc([N+](=O)[O-])c1O	3%	-2%	19%	3%	2	1%
Cn1nnnc1Sc1ncnc2scc(-c3cccc(C(F)(F)F)c3)c12	-1%	-15%	x	8.9µM*	-4	x
CCc1cc(C(=O)NCC2Cc3cc(C)cc(-c4cc(C(C)=O)ccc4F)c3O2)n(C)n1 (stereo not drawn)	2%	x	x	x	x	x
CCN(CC)CCCCNC(=O)c1ccc(Cc2nc3ccccc3[nH]2)cc1	x	x	x	x	x	1%
N#C/C(=N\Nc1ccc(S(=O)(=O)N2CCc3ccccc32)cc1)C(N)=S	u	-6%	14%	-2%	1	-1%
CCCc1ccc(C(=O)NC(=O)c2ccccc2O)cc1	45µM*	1%	10%	-5%	-4	-1%
Cc1nnnn1/C(=C\c1ccccc1)C(=O)OCC(=O)NC1CCCCC1	-2%	-22%	x	7.9µM*	-5	x
COc1cc(C(=O)Nc2ccc(N(C)C)cc2)cc(OC)c1OC	11µM*	u	-12%	-28%	-1	-5%
COc1ccc(C2c3ccc(O)cc3Oc3ncn4nc(-c5ccco5)nc4c32)cc1OC (stereo not drawn)	9%	-1%	-11%	-6%	-2	22µM*
COc1ccccc1C(=O)N[C@@H]1c2ccccc2C2(CCN(C(=O)c3ccnn3C)CC2)[C@H]1OC	0%	x	x	x	x	x
Cc1cccc(NC(=O)c2cnc3ccccn3c2=O)c1	1%	18%	-52%	u	4	0%
C(=N\Nc1nc2ccccc2[nH]1)/c1ccccc1	5%	-1%	-54%	-7%	-1	2%
Cc1nc2ccccc2oc1=O	x	x	x	x	x	1%
CC(=O)c1ccc(-c2ccc3c4c(ccc3c2)OC(CNC(=O)[C@@H]2CCCN2C(C)=O)C4)s1 (stereo partly drawn)	0%	x	x	x	x	x
O=c1[nH]cnc2c1ccn2C1OC(CO)C(O)C1O (stereo not drawn)	-1%	x	x	4µM*	0	x
O=C(CCNc1ccc(Cl)cc1)c1cccs1	3%	16µM*	-44%	3%	-2	-1%
NC(=S)N/N=C/c1ccc(-c2cccc([N+](=O)[O-])c2)o1	-2%	22%	-15%	3%	-6	16µM*
N#Cc1cccc(NC(=O)CSc2ccc3c4c(cccc24)C(=O)c2ccccc2-3)c1	3%	-4%	-14%	0%	9	5µM*
O=C(NC(=S)Nc1ccccc1Br)C1CCCC1	5%	28µM*	-54%	3%	-2	x
O=C(NCCN1CCOCC1)c1cnn(-c2nccc(-c3ccccc3C(F)(F)F)n2)c1C1CC1	0%	x	x	x	x	x
Cc1nc2cc(OC3(C)CCN(Cc4ccc(OC(F)(F)F)cc4)C3)ccc2s1 (stereo not drawn)	45µM*	x	x	x	-1	x
